Screening results (PubChem)
This is a sample that favours compounds with a hit; in the whole collection about 3.4% have one here.
sPLA2-III inh: human group III sPLA2 inhibitors, primary screen, biochemical, QFRET, BODIPY PC-A2 liposome substrate; Group 3 secretory phospholipase A2 (Homo sapiens), Q9NZ20; QFRET BODIPY PC-A2 liposome hydrolysis, fluorescence; inhibition, % at 12.2 µM; 0.56% of 370,000 active;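 active = inhibition above mean plus 3 SD of compounds lying within the high and low control bounds, cut at about 19% in these data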;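 also: 0% = median of test compound wells and 100% = no enzyme DMSO wells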
proKLK7 act: proKLK7 zymogen activators, primary screen, biochemical, fluorescence intensity. Kallikrein-7 (Homo sapiens), P49862. purified proKLK7, EDANS-DABCYL substrate fluorescence; 100% is mature enzyme control, 0% vehicle. 0.9% of 370,000 active. activation, % at 7 µM. AID 652039, 2013;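 active = activation above the mean of all tested compounds plus 3 SD, computed per campaign excluding outliers beyond control limits, cut at about 13% in these data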
ADAM10 inh: human ADAM10 inhibitors, primary screen, biochemical, QFRET, HTS; 0.62% of 370,000 active; recombinant ADAM10, EDANS/DABCYL FRET peptide cleavage, 3 h; Disintegrin and metalloproteinase domain-containing protein 10 (Homo sapiens), O14672; inhibition, % at 7 µM;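 active = inhibition above a per-campaign cutoff equal to the mean of compounds falling between control-based bounds plus 3 SD, cut at about 20% in these data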;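 also: 0% = DMSO wells while the 100% control is not disclosed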
ADAM17 inh: ADAM17 inhibitors, primary screen, biochemical, QFRET; 0.83% of 370,000 active; AID 720648, 2013; inhibition, % at 6.95 µM; recombinant ADAM17, EDANS/DABCYL FRET peptide cleavage; Disintegrin and metalloproteinase domain-containing protein 17 (Homo sapiens), P78536;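 active = inhibition above the mean of compounds lying between control limits plus 3 SD, set per campaign, cut at about 8.5% in these data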;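 also: 0% = DMSO-only wells as the low control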
Target sequence (P78536 215-824 limits assumed): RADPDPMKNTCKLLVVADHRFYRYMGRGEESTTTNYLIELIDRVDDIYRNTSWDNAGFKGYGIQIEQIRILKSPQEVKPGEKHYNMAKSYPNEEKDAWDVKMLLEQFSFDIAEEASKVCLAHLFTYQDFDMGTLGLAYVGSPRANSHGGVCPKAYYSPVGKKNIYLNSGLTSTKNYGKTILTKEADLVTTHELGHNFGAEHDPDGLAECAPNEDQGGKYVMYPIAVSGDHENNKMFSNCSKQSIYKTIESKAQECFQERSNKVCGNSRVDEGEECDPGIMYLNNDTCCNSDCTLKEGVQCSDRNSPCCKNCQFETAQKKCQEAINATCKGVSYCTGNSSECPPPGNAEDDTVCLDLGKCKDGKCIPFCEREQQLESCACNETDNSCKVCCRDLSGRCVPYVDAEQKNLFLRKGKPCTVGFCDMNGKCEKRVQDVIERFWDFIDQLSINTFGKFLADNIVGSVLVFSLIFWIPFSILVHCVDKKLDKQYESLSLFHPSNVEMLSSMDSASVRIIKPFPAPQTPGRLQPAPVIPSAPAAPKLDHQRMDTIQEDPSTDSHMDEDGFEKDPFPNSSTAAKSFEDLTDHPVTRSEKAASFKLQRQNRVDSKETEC
CendR NRP1 mod: modulators of CendR peptide binding to NRP-1, primary screen, biochemical, fluorescence polarization, uHTS; AID 602438, 2012; inhibition, % at 25 µM; Neuropilin-1 (Homo sapiens), O14786; FAM-RPARPAR peptide binding to NRP-1; 0.85% of 360,000 active;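 active = inhibition or corrected inhibition above about 18%, plus a signal ratio from 0.5 to 1.5, limit read from the data, passing the limit was not always enough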
proKLK7 act conf: proKLK7 zymogen activators, confirmation, biochemical, fluorescence intensity, triplicate. shares compounds with proKLK7 act. purified proKLK7, EDANS-DABCYL substrate fluorescence; scaled: vehicle 0, mature enzyme 100. activation, % at 7 µM. 68% of 3,200 active;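 active = activation, as change over the incubation, above the mean of all tested compounds plus 3 SD, cut at about 13% in these data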
EDANS interfere: EDANS-DABCYL substrate optical interference, artefact control for kallikrein-7 zymogen activator project, biochemical, fluorescence intensity, high throughput. shares compounds with proKLK7 act. no enzyme, 4 h; solvent 0%, active enzyme control 100%. activation, % at 7 µM. 80% of 3,200 active;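 active = activation above the all-compound mean plus 3 SD, ignoring values outside control-based bounds, cut at about 4.8% in these data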;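 also: value is the 4 h activation minus the activation read at time zero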
EDANS interf: counter-screen for kallikrein-7 activators: EDANS-DABCYL interference, dose response. shares compounds with proKLK7 act. EDANS-DABCYL peptide fluorescence interference, no enzyme. EC50, µM. 20% of 250 active. AID 720493;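 active = compounds that raise the fluorescence signal in this interference counterscreen, with EC50 at or below 10 µM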;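 also: intact quenched peptide substrate alone read at 355 nm excitation and 520 nm emission; signal is fluorescence gain from T0 to T4 after four hours at room temperature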
Active calls of the source: *; i = inactive; · = no result given.

SMILES | sPLA2-III inh | proKLK7 act | ADAM10 inh | ADAM17 inh | CendR NRP1 mod | proKLK7 act conf | EDANS interfere | others
O=C(NCC1CCCO1)c1cc(-c2ccncc2)nc2ccccc12 (stereo not given) | 5 | -1 | -8 | -8 | 5 | · | ·
Cc1cccn2c(=O)c(/C=C(\C#N)C(N)=O)c(N3CCN(Cc4ccc5c(c4)OCO5)CC3)nc12 | 0 | 15* | i | -297 | -8 | 3 | 3
Cn1c(=O)c2c(-c3ccccc3)n(-n3cnnc3)cc2n(C)c1=O | 0 | 14* | -3 | -4 | 3 | 1 | 6.8*
Cc1ccc(C(=O)Nc2cccc(C(=O)O)c2)cc1S(=O)(=O)N1CCOCC1 | 4 | -1 | -5 | -4 | 9 | · | ·
Cc1nc(NCc2ccc3c(c2)OCO3)c2oc3ccccc3c2n1 | -4 | 1 | 7 | -3 | -14 | · | ·
O=C(Nc1ccc(Cn2cccn2)cc1)c1ccc(COc2ccc(Br)cc2)cc1 | 0 | 1 | 10 | 1 | 2 | · | ·
COc1ccc(OC)c(C2NC(=O)NC(C)=C2C(=O)OC2CCCCC2)c1 (stereo not given) | 2 | 19* | -6 | -3 | -8 | -2 | 1
N=c1n(Cc2ccccc2)c2ccccc2n1CC(O)COc1ccccc1 (stereo not given) | 5 | -1 | 0 | -1 | -2 | · | ·
CN(C(=O)C1CCOC1)c1nnc(-c2ccncc2)s1 (stereo not given) | 1 | 46* | -124 | -35 | -3 | 65* | 70*
Cc1nc2nc(-c3cccs3)cn2nc1C | 1 | 68* | i | -194 | -1 | 68* | 66*
CC1CC(C)(C)NC(=S)N1CCCC(=O)Nc1ccc(F)cc1 (stereo not given) | 7 | -1 | -1 | 0 | 8 | · | ·
Cc1ccc2nc3nc(NCC4CCCO4)c(C(=O)NC4CCCC4)cc3c(=O)n2c1 (stereo not given) | 8 | 24* | i | i | -3 | -3 | -11
CN1C(=O)c2ccccc2N(C)C1c1ccc(F)cc1 (stereo not given) | 3 | 19* | i | -437 | 17 | 27* | 14* | EDANS interf=>69
C=CCN(CC#Cc1ccccc1)CC1CC1 | 4 | 0 | 0 | 2 | · | · | ·
COC(=O)CNC(=O)COC(=O)c1cc(Cl)cc(Cl)c1N | 2 | 15* | i | i | -3 | 53* | 40* | EDANS interf=>69
CS(=O)(=O)NN1C(=O)c2ccccc2NC1c1ccccc1O (stereo not given) | -5 | 36* | -307 | -114 | 12 | 6 | 6.4*
CC(C)CN1C(=O)C[C@]2(C(=O)N(C)c3ccc(NS(=O)(=O)c4ccc(F)cc4)cc32)C1c1ccccc1 (stereo not given in full) | -12 | 0 | 1 | -1 | · | · | ·
CNC(=O)C[C@H]1CC[C@H]2[C@@H](COc3ccc(NC(=O)Nc4ccccc4)cc3C(=O)N2C)O1 | -10 | 0 | 4 | -5 | · | · | ·
COc1ccc(C(=O)C2(C(=O)NC3CCCC3)CC(c3ccccc3C(F)(F)F)=NO2)cc1 (stereo not given) | -2 | 0 | 7 | 2 | · | · | ·
O=C(O)c1cc(-c2ccc(-c3ccc(F)cc3)o2)nc2ccccc12 | -12 | 33* | -328 | -111 | -21 | 65* | 76*
Cc1ccc(NC(=O)C2CCCN2C(=O)NC2CCCCC2)cc1F (stereo not given) | 2 | 1 | -13 | 0 | -1 | · | ·
CCCCCCC12C(=Cc3cc4c(cc31)OCCO4)c1cc(OC)c(OC)cc1C(CC(=O)OC)N2C(=O)OC (stereo not given) | -11 | 17* | i | -189 | · | -5 | -17
Cc1ccc(S(=O)(=O)c2cc3ccc(O)cc3oc2=O)cc1C | -12 | 44* | i | i | -2 | 62* | 68*
C=CCN(c1ccccc1)S(=O)(=O)c1cccc(C(=O)Oc2ccc3c(C)cc(=O)oc3c2)c1 | 16 | 42* | i | i | 15 | 405* | 422*
CC1CCN(C(=O)C2CCC(CNS(=O)(=O)c3cccc4cccnc34)CC2)CC1 (stereo not given) | -12 | 0 | 9 | 3 | -3 | · | ·
SMILES | sPLA2-III inh | proKLK7 act | ADAM10 inh | ADAM17 inh | CendR NRP1 mod | proKLK7 act conf | EDANS interfere | others
COc1ccc2sc(C)cc(=O)c2c1 | 18 | 51* | i | -435 | -2 | 37* | 43*
OC1CNc2c(ccc3ccccc23)C1 (stereo not given) | 7 | 14* | i | -404 | 8 | 1 | -6
CCN(CC)Cc1c(O)ccc2cc(-c3nc4ccccc4n3C)c(=O)oc12 | 2 | 52* | i | i | -7 | 73* | 76*
COC(=O)CNC(=O)CN1c2cccc3cccc(c23)S1(=O)=O | 10 | 23* | -351 | -122 | 5 | 17* | 17*
COC1=C[C@H](C(=O)N[C@H]2CCCC[C@@H]2NC(C)=O)[C@H](C)[C@@H](c2ccccc2)CC1=O | 5 | 0 | 0 | 4 | · | · | ·
CCOC(=O)C1=C(CSc2nc3c(cc2C#N)CCC3)OC(N)=C(C#N)C1c1ccccc1 (stereo not given) | -8 | 5 | -96 | -30 | -15 | · | ·
CNC(=S)NNc1nc(-c2ccccc2)c2cc(Cl)ccc2n1 | 13 | 2 | 0 | -2 | 3 | · | ·
Oc1ccc(/C=N/NC(=S)NC2CC3CCC2C3)cc1 (stereo not given) | -14 | -1 | 4 | 4 | 9 | · | ·
Cc1cc(NC(=O)COC(=O)CSc2nc3cc(Cl)ccc3n2Cc2ccccc2)no1 | -4 | 13* | -1 | -1 | -3 | 4 | 2
CC(C)(C)NC(=O)NC(=O)CN1c2cccc3cccc(c23)S1(=O)=O | -6 | 1 | -104 | -53 | 3 | · | ·
CS(=O)(=O)Nc1ccc(C(=O)Nc2ccc3ccccc3c2)cc1 | -17 | 13* | -35 | -23 | 5 | 1 | 1
O=C(Nc1ccccc1)Nc1c(-c2ccc(F)cc2)nc2ncccn12 | -4 | 12 | -301 | -80 | · | · | ·
COc1ccc(C2CC(c3ccncc3)=NN2c2ccc(S(N)(=O)=O)cc2)cc1 (stereo not given) | 5 | 91* | i | i | -22 | -94 | 8.8*
C[C@@H]1CN([C@H](C)CO)C(=O)c2cc(NC(=O)Nc3cccc4ccccc34)ccc2O[C@H]1CN(C)Cc1ccc(C(F)(F)F)cc1 | -23 | -2 | -34 | -10 | -26 | · | ·
N#Cc1cnn2c(-c3ccc(Cl)cc3Cl)ccnc12 | 1 | 20* | i | -227 | 9 | 21* | 22*
